Assay outcomes as filed in PubChem.
Shown are actives, neighbours in structure and some others; about 10% of the full set was active somewhere.
GPT2 inhibitor = inhibitors of human GPT2 alanine aminotransferase | AID 1671188 | Q8TD30 | Potency, µM (series often up to 57.7 µM), actives largely listed as inhibitors | Recombinant GPT2, coupled pyruvate oxidase/HRP Amplex Red fluorescence | actives 0.25% (n = 100,000); further: nearly all actives have a fitted effect of over 60% in size
Target sequence (Q8TD30 whole entry, looked up): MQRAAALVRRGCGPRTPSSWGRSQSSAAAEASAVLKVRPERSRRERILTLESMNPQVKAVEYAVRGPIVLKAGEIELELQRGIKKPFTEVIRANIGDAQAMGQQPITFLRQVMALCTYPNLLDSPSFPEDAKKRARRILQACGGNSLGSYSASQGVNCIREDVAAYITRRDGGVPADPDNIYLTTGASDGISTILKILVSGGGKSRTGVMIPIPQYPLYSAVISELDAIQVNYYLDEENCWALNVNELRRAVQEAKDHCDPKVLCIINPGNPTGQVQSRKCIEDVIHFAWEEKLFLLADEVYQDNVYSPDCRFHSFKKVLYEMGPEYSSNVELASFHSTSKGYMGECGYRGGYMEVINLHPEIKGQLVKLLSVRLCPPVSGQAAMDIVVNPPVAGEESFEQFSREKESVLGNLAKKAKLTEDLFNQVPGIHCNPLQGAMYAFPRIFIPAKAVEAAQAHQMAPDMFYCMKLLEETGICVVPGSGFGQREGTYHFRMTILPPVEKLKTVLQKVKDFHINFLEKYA
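Fluorescence of coupled pyruvate oxidase/HRP/Amplex Red system (50uM Amplex, 30 min, dark) reports pyruvate formed by GPT2. Enzyme reaction: 10ng/uL GPT2, 2mM L-alanine, 250uM a-KG, 30 min room temperature, pH 7.5; 50uM AOA control.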
NPR1 antag = antagonists of human natriuretic peptide receptor Npr1. HEK293 hNpr1 GloSensor cGMP, ANP-stimulated luminescence. actives 1.6% (n = 76,000). P16066. Potency, µM (series often up to 46.3 µM), actives largely listed as inhibitors; calls by dose curve; further: nearly all actives have a fitted effect of over 60% in size
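Compound pre-incubated 30 min at room temperature on GloSensor-loaded HEK293 cells stably carrying hNpr1 and the pGS-40F cGMP biosensor. Stimulation uses hNppA at 0.1 nM final; luminescence is taken at baseline and 20 min post-agonist.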
HEK cytotox = kills HEK 293 cells; AID 1345083; Potency, µM (doses to about 115 µM), hits mostly inhibitors; HEK 293 viability, ATP luminescence (CellTiter-Glo), 48-72 h; actives 6.6% (n = 94,000); further: nearly all actives have a fitted effect of over 60% in size
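Read-out: CellTiter-Glo ATP luminescence. Cells: HEK 293, 250 cells/well. Exposure: 48 or 72 hr, 37 degree Celsius.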
NIH3T3 tox = NIH 3T3 cell cytotoxicity. NIH 3T3 viability, CellTiter-Glo ATP luminescence, 48-72 h. AID 1345082. actives 4.3% (n = 94,000). Potency, µM (top dose mostly 96.7 µM), usual class: inhibitors; further: nearly all actives have a fitted effect of over 55% in size
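Cytotoxicity was measured by CellTiter-Glo ATP luminescence after 48 or 72 h compound exposure at 37 °C. Mouse NIH 3T3 fibroblasts were seeded at 400 cells/well and dosed by 23 nL pin transfer.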
FLuc inh = inhibitors of firefly (Photinus pyralis) luciferase. P08659. AID 1347043. actives 2.5% (n = 76,000). purified P. pyralis luciferase, luminescence, biochemical. Potency, µM (top dose mostly 115 µM), hits mostly inhibitors; further: nearly all actives have a fitted effect of over 65% in size
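Biochemical qHTS: compound (6-point titration) added to 10uM D-luciferin plus 10uM ATP in Tris acetate pH 7.5 buffer with Mg, Tween-20 and BSA, then purified enzyme at 10nM; light output imaged.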
A number is an active result; - = inactive; ? = inconclusive; . = no result given; [ ] = dose if it differs, or a comment. Unless noted, the call rests on the fitted dose curve; in most records, active means well fitted curve in the direction sought with a large enough effect; inconclusive means small, poorly fitted or top-dose-only effect, or another doubt; inactive means no such curve, though single readings can be large; an effect the other way counts as inactive or inconclusive.

SMILES	GPT2 inhibitor	NPR1 antag	HEK cytotox	NIH3T3 tox	FLuc inh
Cc1ccc(NC(=O)NCCc2ncc(C)n2CC2CC2)cc1C	-	-	?	?	-
O=C(Nc1cccc(F)c1)Nc1cccc(-c2nnc3n2CCCC3)c1	-	-	-	-	-
C#CCNC[C@@H]1C=C(C)[C@H](Cc2nnc(-c3ccccc3F)o2)C[C@H]1C(C)C	-	-	71µM	?	-
NCc1ccc(-c2cccc(O)c2)cc1	-	.	89µM	89µM	.
CC(C)CCN1CCC(N2CCN(S(=O)(=O)c3cccc(C(F)(F)F)c3)CC2)C1=O (stereo not given)	-	-	?	-	-
CNC(=O)N1CCC(C2CCN(C(=O)CCc3nc4ccccc4s3)C2)CC1 (stereo not given)	-	.	-	-	.
Cn1ncc2c(C(=O)NCc3ccc(C(F)(F)F)cc3)cc(-c3cccc(F)c3)nc21	.	.	?	45µM	.
Cc1cc2cc(C(=O)N3CCN(c4nc5ccccc5s4)CC3)ccc2o1	-	?	?	-	-
O=C(NCc1ccccc1)c1ccc2nnc(-c3ccoc3)n2c1	-	.	-	?	.
CC(=O)N1CCC2(CC1)OC(=O)N(Cc1ccccc1)C2(C)c1cccnc1 (stereo not given)	-	-	-	?	-
C=CCNC(=O)[C@@H]1Cc2cn(Cc3ccncc3)c3cccc(c23)[C@H](CC(C)C)N1	?	-	35.5µM	?	-
COCCn1ncc(N2CCCC(CC(=O)Nc3cccc(Cl)c3)C2)cc1=O (stereo not given)	-	-	-	-	-
COc1ccc(C2Cn3cnc(C(=O)N4CCC(C(=O)NCc5ccccn5)CC4)c3CO2)cc1 (stereo not given)	-	-	-	-	-
COc1cc(-c2cc3c(nc2OC)nc(CC2CC2)n3C)ccn1	-	-	?	?	-
O=C(O)CCn1ncc2cc(OC3CCN(C(=O)OC4CCCC4)CC3)ccc21	-	-	-	?	?
Cc1ccc(C(=O)N2CCC3(CC2)C(=NC2CCCCC2)NC(=O)N3c2cc(F)cc(F)c2)cc1	-	.	-	32µM	.
CCn1ccc(C(=O)N2CCC(c3n[nH]c(=O)n3-c3ccc(C)cc3)CC2)n1	-	-	-	?	-
COc1ccc(-c2cc3c(=O)n(CCNC(=O)c4ccc(OC)c(OC)c4)ccn3n2)cc1	-	-	?	-	?
CN(Cc1cccc(C(F)(F)F)c1)S(=O)(=O)c1cccs1	-	-	89.1µM	?	-
Cc1oc(C(O)c2cccc(O)c2)nc1C(=O)Nc1ccc(N2CCOCC2)cc1 (stereo not given)	-	?	?	?	5µM
Cc1nn(CCC#N)c(C)c1[C@@H]1C=C[C@@H](NC(=O)NC(C)C)C1	?	-	-	?	-
Cc1cccc(C(=O)N2C(C(=O)NCc3ccco3)COC23CCN(C(=O)CC(C)(C)C)CC3)c1 (stereo not given)	-	-	?	-	-
O=C(NCc1ccccc1Cl)c1cc(-c2ccc(Cl)cc2Cl)c2nncn2n1	-	.	?	?	.
O=C(C[C@@H]1CCNC[C@@H]1Cc1cc(CC2CCCCC2)on1)NCc1ccco1	-	?	44.7µM	100µM	-
CC(c1ccc(-c2ccc(N3CCN(C)CC3)nn2)cc1)N1CCCCC1 (stereo not given)	-	-	?	-	-
SMILES	GPT2 inhibitor	NPR1 antag	HEK cytotox	NIH3T3 tox	FLuc inh
COc1cccc(-c2ccc(C(=O)N3CCC(N[S+](=O)([O-])c4ccccc4)CC3)cc2)c1	-	.	20µM	?	.
COc1cccc(-c2nc(-c3c(C)noc3C)cc3c2cc(C)n3C)c1OC	-	-	?	25µM	-
C=C1CCC2C(C)(C)CCC[C@]2(C)[C@H]1CC/C(C)=C/C(=O)O (stereo not given in full)	-	.	.	.	.
COC(=O)CNC(=O)C1CCCN1C(=O)c1cccc(-c2cccc(OC)c2)c1 (stereo not given)	-	.	44.7µM	?	.
COc1ccc(-c2[nH]nc3ncc(-c4ccc([S+](C)(=O)[O-])cc4)nc23)c(C)c1	-	-	56µM	?	-
O=C(CC(c1cccc([N+](=O)[O-])c1)c1c[nH]c2ccccc12)NCCc1ccccc1 (stereo not given)	-	?	31.6µM	25.1µM	-
COc1ccc(C(=O)N2CCC3(CC2)C(=NC2CCCCC2)NC(=O)N3c2cc(F)cc(F)c2)cc1	-	.	-	32µM	.
O=C(NCc1ccc(C(F)(F)F)cc1)C1CCCN(c2nccc(Nc3ccccc3F)n2)C1 (stereo not given)	-	.	?	31.6µM	.
Cc1c(F)cccc1NC(=O)N1CCCC(c2noc(COc3ccccc3)n2)C1 (stereo not given)	-	-	?	?	11µM
COc1ccc(CCC(=O)Nc2nc3ccc(Cl)cc3s2)cc1OC	-	.	.	.	.
Cc1noc2c(Nc3ccc(N4CCOCC4)cc3)cc(-c3cccs3)nc12	?	-	?	?	-
Cc1ccsc1C(=O)N1CC(Oc2ccccc2-c2nc(-c3cnccn3)no2)C1	-	-	-	-	-
COc1cccc(-c2ccc(CN3CCCC(N[S+](=O)([O-])c4ccc(C)cc4)C3)cc2)c1 (stereo not given)	-	.	28µM	?	.
COCC(=O)N1CCC(C(=O)NCC2COc3cc(OC)ccc3C2)CC1 (stereo not given)	-[11.5 µM]	-	-	-	-
O=C1CC(c2ccccc2)N(Cc2ccncc2)CCCN(C(=O)c2ccoc2)CCN1 (stereo not given)	-	-	?	-	-
O=S(=O)(c1cccc2ccccc12)N1CCCC(CO)(Cc2cccc(Cl)c2)C1 (stereo not given)	-	-	?	45µM	-
CC(C)(CC(=O)O)CC(=O)N1C[C@@H]2C[C@H](C1)c1ccc(-c3cc4ccccc4s3)c(=O)n1C2	?	-	-	-	22.4µM
COc1ccc2nc([C@H]3CCN(CCCc4ccccc4)C3)[nH]c2c1	-	-	63.1µM	?	70.8µM
CC(=O)N1CCC(C(=O)N2CCCC2c2nc(CCOCC3CCCC3)no2)CC1 (stereo not given)	-	-	-	-	-
COCC1CN(C)CC12CCN(Cc1ccc(Br)o1)CC2 (stereo not given)	-	-	-	-	-
CC(C)C(=O)N1CCC2(CC1)OC(=O)N(Cc1ccccc1)C2(C)c1cccnc1 (stereo not given)	-	-	-	20µM	-
O=C(NCc1ccccc1)c1nc2sccn2c1-c1ccncc1	-	.	112µM	?	.
COCC1CN(C2CCC2)CC12CCN(C(=O)Cc1ccccc1F)CC2 (stereo not given)	-	-	50µM	?	-
CCC1Oc2ccc(NC(=O)c3cccc(F)c3)cc2CN(Cc2ccccc2F)C1=O (stereo not given)	-	-	35.5µM	?	-
COc1cccc(-c2cn3cc(C(=O)NCCCc4ccccc4)nc3s2)c1	-	.	?	35.5µM	.
Cc1nn2c(c1-c1ccccc1C(N)=O)N(C(=O)Cc1cccc(F)c1)CCC2	-	-	-	?	-
CCCn1ncnc1C(C)Nc1cc(C(C)C)nc2cc(C)nn12 (stereo not given)	-	-	?	35µM	-
